# FAS TE block – FAS thioesterase domain inhibitors, primary screen, biochemical, fluorescence intensity, uHTS | Fatty acid synthase (Homo sapiens), P49327 | recombinant FAS-TE, OMFH fluorogenic substrate, fluorescence endpoint | inhibition, % at 15 µM | 0.67% of 360,000 active | AID 602261, 2012;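 active means compounds whose normalised, plate-corrected inhibition of enzyme fluorescence in the single-dose primary screen is 50% or more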
# Myeloid diff MLP – induction of myeloid progenitor differentiation, primary screen, cell-based, flow cytometry, MLPCN library; ER-HoxA9 myeloid progenitors, lysozyme-GFP differentiation; calls only at 10 µM; 1% of 360,000 active; AID 624256, 2012;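 active means normalized GFP-positive differentiation at or above the plate's own cutoff, the solvent-only control mean plus 3 SD; inconclusive means no clear call, values can overlap the other calls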;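 further: cells exposed to compound for four days before flow analysis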
# NR3A LBD binder – binders of NR3A ligand-binding domain, primary screen, biophysical, differential scanning fluorimetry, uHTS; NR3A LBD differential scanning fluorimetry, Tm shift; 0% = protein alone, 100% = glycine-bound protein; Tm shift relative to glycine control, % at 25 µM; 2.5% of 340,000 active; AID 1259313, 2017;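 active means melting temperature shift of at least 10% of the positive control shift, at one fixed dose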
# rCAG RNA binder – binders of r(CAG) RNA repeats, primary screen, biochemical, fluorescence. r(CAG) RNA repeat, TO-PRO-1 dye displacement fluorescence. inhibition, % at 3 µM. 1.3% of 370,000 active. AID 651821, 2012;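 active means inhibition above the plate cutoff, the mean of all test compounds on that plate plus 3 SD, cut at about 35% in these data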;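 further: higher means more dye released from RNA so lower well fluorescence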
# MPTP block – mitochondrial permeability transition pore inhibitors, primary screen, biochemical, isolated mouse mitochondria, absorbance. inhibition, % at 10 µM. Ca2+ swelling absorbance, 30 min. 1.4% of 360,000 active;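 active means inhibition of 50% or more, scaled per plate between neutral and stimulator controls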
# Rh123 counter – fluorescence retest of MPTP screen hits in isolated mitochondria, single concentration. shares compounds with MPTP block. membrane potential, Rhodamine 123 fluorescence. inhibition, % at 10 µM. 78% of 5,000 active; in the data active means inhibition above about 22%
# MPTP swell DR – mitochondrial permeability transition pore inhibitors, dose response, biochemical, absorbance, uHTS hits | IC50, µM | isolated mitochondria swelling | shares compounds with MPTP block | 58% of 780 active; in the data active means IC50 below about 20 µM
# MPTP counter DR – fluorescent counter-screen in isolated mitochondria, dose response, counter-screen for MPTP inhibitor project, biochemical, fluorescence, uHTS hits; shares compounds with MPTP block; isolated mitochondria counterscreen, fluorescence read-out; IC50, µM; 49% of 780 active; AID 651564, 2012; in the data active means IC50 below about 80 µM
# A number is an active result; . = inactive; ? = inconclusive; / = not tested or not shown; + = active, no number. A selection: hits, their analogues and other compounds. The true share with any hit is near 5.7%.
SMILES,FAS TE block,Myeloid diff MLP,NR3A LBD binder,rCAG RNA binder,MPTP block,Rh123 counter,others
S=C(NCCc1ccccc1)Nc1ccc(Cl)cc1Cl,.,.,.,.,82,102,
N#Cc1c(N)nc(Sc2ccc(Cl)cc2)c(C#N)c1-c1ccccc1Cl,.,+,.,.,75.9,55.7,
CC1=CC(=O)C(C(C)C)=C/C1=N/OS(=O)(=O)c1ccccc1,.,/,.,.,96,92,
CN(C)CC/C=C1\c2ccccc2Sc2ccc(Cl)cc21,.,.,.,.,97,.,
N#Cc1cccc(NC(=O)Nc2cccs2)c1,.,.,.,.,86,106,
CN(C)c1ccc(-c2nn3c(-c4ccco4)nnc3s2)cc1,/,/,/,.,/,/,
O=C(Nc1ccccc1F)Nc1cc(S(=O)(=O)N2CCOCC2)ccc1N1CCCC1,.,.,.,.,.,/,
O=C(Nc1ccccc1)c1cc([N+](=O)[O-])ccc1NC1CCCCC1,.,.,.,.,51.1,.,MPTP counter DR=.
COc1cccc(C=C2SC(=S)NC2=O)c1,.,.,.,.,55.6,79.2,
CN1CCN(c2ccc(NC(=S)NC(=O)c3cccc4c(Cl)cccc34)cc2)CC1,.,.,.,.,91,.,
O=C(NCc1ccccc1)c1onc(CS(=O)(=O)c2ccc(Cl)cc2)c1C(=O)NCc1ccccc1,.,.,.,.,.,/,
OCCN1CCN(CC/C=C2/c3ccccc3Sc3ccc(Cl)cc32)CC1,.,.,.,.,94,.,
CCCCOCCCNC(=O)C[C@@H]1C(=O)N(Cc2ccc(OC)cc2)/C2=C/CCCCC[C@@]21C(=O)OCC,/,/,/,.,/,/,
COc1ccc(S[C@]2(C(=O)N3CCCC3)CC(=O)N(c3ccsc3)[C@@H]2c2ccc(OC)cc2)cc1,/,/,/,.,/,/,
COc1ccc(NS(=O)(=O)c2ccc3nc(COc4ccc(Cl)c(C)c4)[nH]c3c2)cc1,.,.,28.6,.,66.7,65.5,
N#CCC(=O)NCCCOC(=O)Nc1ccc(Cl)c(Cl)c1,.,.,.,.,79.3,85.8,
CCCCCCc1cc2cc(C(=O)NCc3ccccc3)c(=N)oc2cc1O,.,.,.,.,86,74,
CCN(CC)c1ccc2c(O)cc(=O)oc2c1,.,.,.,.,.,/,
CC(C)CCCCCCNC(=S)Nc1ccc(S(=O)(=O)N2CCOCC2)cc1,.,/,26.5,.,84.0,83.2,
COc1ccccc1CCn1cnc(-c2cccc(Br)c2)c1CC(C)C,/,/,/,.,/,/,
CCOc1ccccc1C=NNc1ccc([N+](=O)[O-])cn1,.,.,.,.,.,/,
Cc1nn(C(C)C(=O)NNC(=S)Nc2ccc(Cl)cc2)c(C)c1[N+](=O)[O-] (centres undefined),.,.,.,.,51,60,
COc1ccc2[nH]c3c(c2c1)CCN[C@]31C(=O)N(Cc2ccccc2)c2ccccc21,/,/,/,.,/,/,
COc1cccc(C(=O)NC(=S)Nc2ccc(N3CCCC3)cc2)c1,.,.,.,.,.,/,
O=C(O)CSc1nc2ccc(C(=O)c3ccccc3)cc2[nH]1,.,.,.,.,.,/,
SMILES,FAS TE block,Myeloid diff MLP,NR3A LBD binder,rCAG RNA binder,MPTP block,Rh123 counter,others
O=C(N/N=C/c1ccc[nH]1)c1ccccc1OCc1ccc(F)cc1,.,.,.,.,.,/,
CSc1c(CC(=O)Nc2ccc(F)cc2)n(Cc2ccccc2)c2ccccc12,.,.,.,.,81.3,66.9,
CN1CCN(CC(=O)N2c3ccccc3C(C)(c3ccc(Cl)cc3)CC2(C)C)CC1 (centres undefined),.,.,.,.,75,.,MPTP swell DR=19;MPTP counter DR=.
CCNC(=S)Nc1ccc(Cl)c(C(F)(F)F)c1,.,.,.,.,90.6,95.0,
C=CCc1cccc(CNc2cnc3ccccc3c2)c1O,.,.,.,.,88.7,84.0,
CCCCOc1ccc(C(O)(CC)CCN2CCOCC2)cc1 (centres undefined),.,.,.,.,.,/,
